Read-outs that look alike come from different tables or passages of the source.

Results on 10 molecules are retold here after PMC5540273 (PLoS ONE, 2017).

One test relates to MAP3K15. The following applies: concentration: 1 μM, replicates: in singlicate; n = 1.
The subject of the next test is MAP3K1. To be noted: concentration: 1 μM, replicates: in singlicate; n = 1.
The next test has as its system MAP3K2. To be noted: concentration: 1 μM, replicates: in singlicate; n = 1.
The subject of a further test is MAP3K3. The following applies: concentration: 1 μM, replicates: in singlicate; n = 1.
The subject of a further test is MAP3K4. To be noted: concentration: 1 μM, replicates: in singlicate; n = 1.
A further test relates to MAP4K2. To be noted: concentration: 1 μM, replicates: in singlicate; n = 1.
Another test deals with MAP4K3. To be noted: concentration: 1 μM, replicates: in singlicate; n = 1.
For another test, the system named is MAP4K4. The following applies: concentration: 1 μM, replicates: in singlicate; n = 1.
The next test has as its system MAP4K5. To be noted: concentration: 1 μM, replicates: in singlicate; n = 1.
Another test has as its system MAPKAPK2. The following applies: n = 1.
The test system of another test is MAPKAPK5. The following applies: concentration: 1 μM, replicates: in singlicate; n = 1.
The next test has as its system MARK1. The following applies: concentration: 1 μM, replicates: in singlicate; n = 1.
Another test relates to MARK2. The following applies: n = 1.
Another test has as its system MARK3. The following applies: n = 1.
A further test has as its system MARK4. The following applies: n = 1.
The subject of a further test is MAST1. To be noted: concentration: 1 μM, replicates: in singlicate; n = 1.
The next test deals with T1, MEK1.
T1 construct: gene MAP2K1
To be noted: concentration: 1 μM, replicates: in singlicate; n = 1.

The test system of another test is T2, MEK2.
T2 construct: gene MAP2K2
The following applies: concentration: 1 μM, replicates: in singlicate; n = 1.

For a further test, the system named is T3, MEK3.
T3 construct: gene MAP2K3
The following applies: concentration: 1 μM, replicates: in singlicate; n = 1.

The test system of another test is T4, MEK4.
T4 construct: gene MAP2K4
The following applies: concentration: 1 μM, replicates: in singlicate; n = 1.

The mark [1] stands for this setting: concentration: 1 μM, replicates: in singlicate.
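Also: KINOMEscan kinase panel screen.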

Turning to `COc1cc(Nc2nccc(N3CCC(NC(=O)c4cc5ccccc5s4)C3)n2)cc(OC)c1OC` (centres unmarked) [GSK1379760], the “%Inh” value in the test with MAP3K15 stood at 0%; with MAP3K1, 7%; in the test on MAP3K2, 0%; with MAP3K3, 11%; with MAP3K4 it was 16%; in the test with MAP4K2 it was 13%. For the same molecule, the “%Inh” value in the test on MAP4K3 is 8%; with MAP4K4, 25%; in the test on MAP4K5, 28%; with MAPKAPK2 (setting [1]) it was 0%; in the test on MAPKAPK5, 1%; with MARK1, 7%. Also, the “%Inh” value worked out at 12% in the test on MARK2 (setting [1]); 0% with MARK3 (setting [1]); 22% with MARK4 (setting [1]); 1% with MAST1; 7% in the test on MEK1; 0% in the test with MEK2. For the same molecule, the “%Inh” value in the test with MEK3 is recorded as 3%; with MEK4 it was 0%.
In the case of `CCn1c(-c2nonc2N)nc2c(C#CC(C)(C)O)ncc(OCCCCN)c21.O=C(O)C(F)(F)F.O=C(O)C(F)(F)F` [GSK507274], the “%Inh” value in the test on MAP3K15 amounted to 3%; in the test with MAP3K1, 100%; in the test with MAP3K2 it was 90%; in the test with MAP3K3, 81%; in the test with MAP3K4 it was 53%; in the test on MAP4K2 it was 0%. For the same molecule, the “%Inh” value in the test with MAP4K3 was determined as 0%; in the test with MAP4K4 it was 7%; in the test with MAP4K5 it was 35%; in the test on MAPKAPK2 (1 µM), 28%; with MAPKAPK5, 0%; with MARK1 it was 0%. For the same molecule, the “%Inh” value with MARK2 (1 µM) amounted to 68%; in the test with MARK3 (1 µM), 71%; in the test on MARK4 (1 µM), 0%; in the test with MAST1 it was 56%; with MEK1, 0%; in the test on MEK2, 34%. Besides, the “%Inh” value in the test on MEK3 was 0%; with MEK4 it was 1%.
Turning to `Cc1ccc(C(=O)Nc2ccc(Nc3ccnc4cc(-c5nccs5)ccc34)cc2O)cc1.Cl` [GW494702], the “%Inh” value is on record as 16% in the test with MAP3K15; 14% with MAP3K1; 0% in the test with MAP3K2; 0% with MAP3K3; 19% in the test with MAP3K4; 0% in the test on MAP4K2. For the same molecule, the “%Inh” value is 0% with MAP4K3; 5% in the test on MAP4K4; 71% with MAP4K5; 17% with MAPKAPK2 (setting [1]); 0% in the test with MAPKAPK5; 0% in the test with MARK1. In addition, the “%Inh” value is listed as 0% in the test with MARK2 (setting [1]); 0% in the test on MARK3 (setting [1]); 0% in the test with MARK4 (setting [1]); 15% in the test with MAST1; 13% in the test on MEK1; 0% with MEK2. Also, the “%Inh” value is 0% in the test with MEK3 and 21% in the test on MEK4.
In the case of `Cl.Cl.NCC(NC(=O)c1cc(-c2ccccc2)c(-c2ccnc3[nH]ccc23)s1)c1ccccc1` (centres unmarked) [GSK1321561], the “%Inh” value in the test with MAP3K15 came out at 0%; with MAP3K1 it was 22%; with MAP3K2, 27%; with MAP3K3, 0%; with MAP3K4 it was 0%; in the test with MAP4K2 it was 64%. Further, the “%Inh” value in the test on MAP4K3 was found to be 0%; in the test on MAP4K4 it was 98%; in the test with MAP4K5, 24%; in the test with MAPKAPK2 (setting [1]) it was 0%; in the test with MAPKAPK5, 0%; in the test with MARK1, 0%. The “%Inh” value came to 0% with MARK2 (setting [1]); 11% in the test on MARK3 (setting [1]); 3% in the test on MARK4 (setting [1]); 0% in the test with MAST1; 5% with MEK1; 0% in the test with MEK2. Moreover, the “%Inh” value with MEK3 is reported as 51%; with MEK4, 42%.
With `Nc1ncc(-c2ccc3nccc(-c4ccncc4)c3c2)cc1S(=O)(=O)N1CCOCC1` [GSK1627798], the “%Inh” value in the test on MAP3K15 is on record as 0%; in the test with MAP3K1, 7%; in the test with MAP3K2 it was 19%; in the test with MAP3K3, 0%; in the test on MAP3K4, 9%; in the test with MAP4K2 it was 0%. For the same molecule, the “%Inh” value with MAP4K3 worked out at 0%; in the test on MAP4K4, 0%; in the test with MAP4K5, 3%; in the test with MAPKAPK2 (setting [1]), 14%; in the test on MAPKAPK5 it was 0%; with MARK1, 0%. In addition, the “%Inh” value with MARK2 (setting [1]), with MARK3 (setting [1]), with MARK4 (setting [1]), with MAST1, in the test on MEK1 and with MEK2 was 0% in each case. The results for the “%Inh” value with MEK3 and with MEK4 were 24% and 52%, respectively.
In the case of `FC(F)(F)c1ccc(/C=C/c2cncnc2Nc2ccc3[nH]c(Cc4ccccc4)nc3c2)cc1` [GW709199], the “%Inh” value in the test on MAP3K15 amounted to 0%; in the test on MAP3K1, 0%; in the test on MAP3K2, 0%; in the test with MAP3K3 it was 1%; with MAP3K4, 15%; in the test on MAP4K2, 0%. Moreover, the “%Inh” value came to 0% in the test on MAP4K3; 0% in the test on MAP4K4; 0% in the test on MAP4K5; 3% in the test on MAPKAPK2 (setting [1]); 0% with MAPKAPK5; 0% with MARK1. Moreover, the “%Inh” value in the test with MARK2 (setting [1]) is on record as 0%; in the test with MARK3 (setting [1]) it was 28%; in the test with MARK4 (setting [1]), 8%; in the test with MAST1, 5%; in the test with MEK1, 0%; in the test on MEK2 it was 25%. Moreover, the “%Inh” value with MEK3 and in the test on MEK4 was 0% throughout.
Take `CN(C)S(=O)(=O)c1cc(-c2ccc3nccc(-c4cccc(S(N)(=O)=O)c4)c3c2)cnc1N` [GSK1669921]: the “%Inh” value with MAP3K15 was determined as 23%; in the test on MAP3K1 it was 6%; with MAP3K2, 0%; in the test with MAP3K3, 0%; in the test with MAP3K4, 0%; with MAP4K2 it was 13%. Besides, the “%Inh” value amounted to 5% with MAP4K3; 0% in the test on MAP4K4; 0% in the test on MAP4K5; 19% in the test on MAPKAPK2 (setting [1]); 8% in the test with MAPKAPK5; 0% with MARK1. Besides, the “%Inh” value with MARK2 (setting [1]) is on record as 0%; with MARK3 (setting [1]), 0%; in the test on MARK4 (setting [1]), 0%; in the test on MAST1, 0%; with MEK1, 7%; with MEK2, 0%. The “%Inh” value in the test with MEK3 amounted to 0%; in the test on MEK4, 27%.
With `C[C@@H]1CC[C@@H](C(=O)Nc2ccccc2)CN1c1cc(-c2ccc3c(N)n[nH]c3c2)nc(N)n1` [GSK2286062], the “%Inh” value in the test with MAP3K15 stood at 46%; in the test with MAP3K1, 0%; in the test on MAP3K2, 16%; with MAP3K3 it was 0%; in the test with MAP3K4, 4%; in the test on MAP4K2, 3%. Further, the “%Inh” value with MAP4K3, with MAP4K4, in the test with MAP4K5, in the test on MAPKAPK2 (setting [1]), in the test with MAPKAPK5 and with MARK1 was 0% each time. The “%Inh” value in the test on MARK2 (setting [1]) is 9%; in the test on MARK3 (setting [1]), 0%; in the test with MARK4 (setting [1]), 0%; in the test on MAST1, 3%; in the test on MEK1, 15%; with MEK2, 1%. The “%Inh” value was 33% in the test with MEK3 and 8% in the test with MEK4.
Take `Cl.Cl.NCC(NCc1ccc(-c2ccnc3[nH]ccc23)s1)c1ccccc1` (centres unmarked) [GSK1321565]: the “%Inh” value in the test on MAP3K15 was 0%; in the test with MAP3K1 it was 0%; in the test on MAP3K2 it was 63%; with MAP3K3 it was 29%; in the test on MAP3K4, 0%; in the test on MAP4K2, 64%. For the same molecule, the “%Inh” value in the test with MAP4K3 turned out to be 2%; in the test on MAP4K4, 0%; in the test on MAP4K5, 0%; with MAPKAPK2 (setting [1]), 0%; in the test on MAPKAPK5, 0%; in the test on MARK1 it was 0%. Further, the “%Inh” value in the test with MARK2 (setting [1]) is given as 0%; in the test on MARK3 (setting [1]), 0%; in the test on MARK4 (setting [1]) it was 0%; in the test with MAST1, 11%; in the test on MEK1 it was 0%; in the test with MEK2 it was 0%. Further, the “%Inh” value with MEK3 is recorded as 49%; with MEK4, 18%.
As to `c1ccc(-c2cnc3nccnn23)cc1` [AH20685], the “%Inh” value is reported as 0% in the test with MAP3K15; 0% in the test on MAP3K1; 0% in the test with MAP3K2; 0% in the test with MAP3K3; 21% in the test on MAP3K4; 0% in the test with MAP4K2. In addition, the “%Inh” value in the test with MAP4K3, in the test on MAP4K4, with MAP4K5, in the test on MAPKAPK2 (setting [1]), with MAPKAPK5 and in the test on MARK1 was 0% throughout. In addition, the “%Inh” value with MARK2 (setting [1]), in the test on MARK3 (setting [1]), in the test on MARK4 (setting [1]), with MAST1, with MEK1 and in the test with MEK2 was 0% in each case. In addition, the figures for the “%Inh” value in the test with MEK3 and with MEK4 were 0% and 2%, respectively.
